± gives the standard deviation.
Legend:
[1] = system: MILI (PIWIL2) piRISC loaded with piRNA #1 (26 nt); assay: pre-steady-state target cleavage rate (min^-1); guide: piRNA #1 5'p-UGAGGUAGUAGGUUGUAUAGUAUCCA; higher = faster piRNA-guided slicing of the target; conditions: auxiliary factor: 500 nM mouse GTSF1
How it was run: (§1)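 Cleave-'n-Seq used a transcribed, DNA-blocked target RNA library at 0.1 nM and active affinity-purified piRISC with one synthetic guide at 1 nM, with or without 500 nM GTSF1 partner protein, in HEPES–potassium acetate buffer at 33 °C for 0–8 or 0–960 min. Uncleaved targets were sequenced and normalised to depth and to weakly complementary targets, and three trials were pooled with k3 capped at 0.0001 min^-1. The pre-steady-state cleavage rate was estimated by a burst-and-steady-state fit.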

[2] = system: EfPiwi piRISC loaded with piRNA #1 (26 nt); assay: pre-steady-state target cleavage rate (min^-1); auxiliary factor: 500 nM Ephydatia muelleri Gtsf1; guide: piRNA #1 5'p-UGAGGUAGUAGGUUGUAUAGUAUCCA; MIWI and MILI are mouse PIWI proteins and EfPiwi is from a freshwater sponge; tags in brackets are library labels; higher = faster piRNA-guided slicing of the target
How it was run: as §1

| Sequence | pre-steady-state target cleavage rate [1] | pre-steady-state target cleavage rate [2] |
| --- | --- | --- |
| GGAGAGGAUACGAUACAACCUACUACCUCA | 0.166 ± 0.011 | 0.00899 ± 0.0037 |
| GGAGUGGAUAGUAUACAACCUACUUCCUCA | 0.0138 ± 0.0048 | 0.00264 ± 0.0019 |
| GGAGAGGAUACUAUACAACCUACUACGUCA | 0.058 ± 0.0086 | 0.00636 ± 0.0029 |
| GGAGUGGAGUACUAUACAACCUACUACCUCA | 0.153 ± 0.0099 | 0.0116 ± 0.0055 |
| GGAGACCAAACUAUACAAGCUACUACCUCA | 0.179 ± 0.025 | 0.00675 ± 0.0052 |
| GGAGUGGAUACUAUACAACCUACUACCUGCA | 0.109 ± 0.012 | 0.00841 ± 0.0028 |
| GGAGAGGAUACUAUUCAACCUACUUCCUCA | 0.0111 ± 0.0046 | 0.00313 ± 0.0024 |
| GGAGAGGAAACUAUACAACCUUCUACCUCA | 0.00762 ± 0.006 | 0.00297 ± 0.0027 |
| GGAGACGAUACAAUACAACCUUCUACCUCA | 0.0137 ± 0.0038 | 0.00327 ± 0.0022 |
| GGAGACGAUUCUAUACAACCUACUUCCUCA | 0.0941 ± 0.016 | 0.00271 ± 0.0022 |
| GGAGACCUUACUAUACAACCUACUACGUCA | 0.0741 ± 0.01 | 0.00584 ± 0.0027 |
| GGAGACCAAACUAUACUACCUACUACCUCA | 0.119 ± 0.022 | 0.00362 ± 0.0032 |
| GGAGACCUUACUUUACAACCUACUACCUCA | 0.129 ± 0.01 | 0.00728 ± 0.0042 |
| GGAGUGGAUACAUACAACCUACUACCUCA | 0.131 ± 0.011 | 0.131 ± 0.048 |
| GGAGAGGAAACAAUACAACCUACUACCUCA | 0.186 ± 0.018 | 0.00675 ± 0.004 |
| GGAGACCAUACAUAUACAACCUACUACCUCA | 0.101 ± 0.013 | 0.0645 ± 0.025 |
| GGAGACCAUACUAUUCAACCUACUACCUGA | 0.114 ± 0.018 | 0.00313 ± 0.0026 |
| GGAGUGGAUACUACUACAACCUACUACCUCA | 0.193 ± 0.012 | 0.114 ± 0.038 |
| GGAGACGAUACUAUACAACCUAGUACCACA | 0.00571 ± 0.0053 | 0.00488 ± 0.0029 |
| GGAGAGGACUACUAUACAACCUACUACCUCA | 0.186 ± 0.016 | 0.00553 ± 0.0037 |

| Sequence | pre-steady-state target cleavage rate [1] | pre-steady-state target cleavage rate [2] |
| --- | --- | --- |
| GGAGACCUAUCCAUACAACCUACUACCUCA | 0.0836 ± 0.016 | 0.0212 ± 0.01 |
| GGAGACCAAUCUAUACAACCUACUACCUCA | 0.117 ± 0.02 | 0.0121 ± 0.0056 |
| GGAGAGGAUACUAUACAACCUUCAACCUCA | 0.00483 ± 0.0021 | 0.00352 ± 0.0022 |
| GGAGACCUAACUAUACAACCUACUACCUCA [g2:g21:cont:t1A] | 0.148 ± 0.032 | 0.013 ± 0.0043 |
| GGAGAGGAUUACUAUACAACCUACUACCUCA | 0.132 ± 0.0095 | 0.0829 ± 0.03 |
| GGAGACGAUACUAUACAACCUACUACCUCU [g2:g24:cont:t1U] | 0.24 ± 0.019 | 1.35 ± 0.49 |
| GGAGAGCAUACUAUACAACGUACUACCUCA | 0.0213 ± 0.003 | 0.00394 ± 0.0014 |
| GGAGACGAUACUAUGACAACCUACUACCUCA | 0.186 ± 0.017 | 0.00896 ± 0.0044 |
| GGAGAGGAUACUAUAGAACCUACUACCUGA | 0.0217 ± 0.005 | 0.00264 ± 0.0017 |
| GGAGAGGAUAGUAUACAACCUACUACGUCA | 0.0614 ± 0.0098 | 0.0031 ± 0.0021 |
| GGAGACGAUCCUAUACAACCUACUACCUCA | 0.174 ± 0.025 | 0.0157 ± 0.0085 |
| GGAGAGGAUACUAUACAACCUACUGACCUCA | 0.077 ± 0.013 | 0.00473 ± 0.002 |
| GGAGACGAUACUAUACAACCUACAACGUCA | 0.00524 ± 0.0044 | 0.00349 ± 0.0012 |
| GGAGACGAUACUAUACAACCUACUAGCCUCA | 0.159 ± 0.021 | 0.00485 ± 0.002 |
| GGAGACCAUACUACUACAACCUACUACCUCA | 0.137 ± 0.015 | 0.0205 ± 0.0057 |
| GGAGACGAUACUCAUACAACCUACUACCUCA | 0.198 ± 0.02 | 0.0151 ± 0.0063 |
| GGAGUGGAUACUAUGACAACCUACUACCUCA | 0.188 ± 0.011 | 0.0114 ± 0.0053 |
| GGAGACCUAACUUUACAACCUACUACCUCA | 0.109 ± 0.025 | 0.00631 ± 0.0034 |
| GGAGACGAAACUAAACAACCUACUACCUCA | 0.145 ± 0.022 | 0.00324 ± 0.0032 |
| GGAGACGAUACUAUACAAGCUACUACCUGA | 0.202 ± 0.022 | 0.00333 ± 0.0015 |

| Sequence | pre-steady-state target cleavage rate [1] | pre-steady-state target cleavage rate [2] |
| --- | --- | --- |
| GGAGACCAUACUAUACAACCUACUAUCCUCA | 0.219 ± 0.019 | 0.00375 ± 0.0028 |
| GGAGACGAUACCAUACAACCUACUACCUCA | 0.236 ± 0.027 | 0.124 ± 0.045 |
| GGAGACGAUACUAUACAACCUACUACGUCA | 0.081 ± 0.012 | 0.00658 ± 0.002 |
| GGAGACCAUACUAUACAACCUACUAGCCUCA | 0.176 ± 0.024 | 0.00697 ± 0.0031 |
| GGAGACCUUACUAUGCAACCUACUACCUCA | 0.158 ± 0.011 | 0.0061 ± 0.0032 |
| GGAGACCAUAGUAUACAUCCUACUACCUCA | 0.19 ± 0.014 | 0.00617 ± 0.0032 |
| GGAGACCAUACUAUACAACCUACUACGCUCA | 0.219 ± 0.028 | 0.00458 ± 0.0028 |
| GGAGUGGAUACUAUACAACCUACUACGACA | 0.0497 ± 0.008 | 0.00539 ± 0.0025 |
| GGAGUGGUUACAAUACAACCUACUACCUCA | 0.172 ± 0.011 | 0.00789 ± 0.0035 |
| GGAGUGGAUAGUAUACAACCUACUACCUGA | 0.0603 ± 0.014 | 0.00315 ± 0.0017 |
| GGAGACCAUUCUAUACAACCUAGUACCUCA | 0.0977 ± 0.022 | 0.00433 ± 0.0024 |
| GGAGUGGAUACUAUACAACCUACUACCAGA | 0.034 ± 0.0071 | 0.00419 ± 0.0019 |
| GGAGAGCAUACUAUACAACCUACUACGUCA | 0.112 ± 0.017 | 0.00351 ± 0.0025 |
| GGAGACCUAUCUAUACAACCUACUACGAGA | 0.0633 ± 0.017 | 0.00279 ± 0.0027 |
| GGAGAGGAUACUAUACAACCUACUACCUCC [g2:g25:cont:t1C] | 0.146 ± 0.013 | 0.12 ± 0.046 |
| GGAGUGGAUACUAUACAACGUACUACCACA | 0.0255 ± 0.0047 | 0.00371 ± 0.00099 |
| GGAGACCUAUCUACUACAACCUACUACCUCA | 0.0541 ± 0.0097 | 0.00749 ± 0.0039 |
| GGAGUGGAUGCUAUACAACCUACUACCUCA | 0.152 ± 0.022 | 0.0921 ± 0.046 |
| GGAGACCAUACAAUACUACCUACUACCUCA | 0.158 ± 0.019 | 0.00374 ± 0.0037 |
| GGAGACCUUACUAUACAACCUACUACCGCA | 0.19 ± 0.022 | 0.00343 ± 0.0026 |

From the supplement of paper PMC10338343
